The panel holds about 83,000 compounds, 20% with a hit somewhere; the sample as a whole holds those more often.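 48-hour exposure, single concentration, 96-well plates; percent growth endpoint where 0 means no net growth. Active: below 10.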 Unmarked numbers belong to inactive results. The source made the active and inactive calls.
test system: A498 renal; assay: NCI-60 one-dose screen, 48 h (100 = growth as untreated, 0 = no growth, -100 = all killed); settings: 10 µM unless noted
Method: Growth inhibition of the A498 human tumor cell line is measured as a screen for anti-cancer activity. Cells are grown in 96 well plates and exposed to the test compound for 48 hours. Compounds are tested at a single concentration, which is 10^-5 M for most compounds. The reported endpoint is percent growth (GI% or GIPRCNT), where numbers from 0 - 100% represent growth inhibition, and numbers from -100% - 0 represent cell death. For example, a value of 40 represents 60% growth inhibition. A value of 0 means no net growth occurred over the course of the experiment. A value of -40 indicates 40% of cells at the beginning of the experiment died by the end of the experiment. A value of -100 means all cells are dead at the end of the experiment.
NCI-60 Human Tumor Cell Lines Screen was performed using the standard one-dose NCI protocol, which is described in more detail at https://dtp.cancer.gov/discovery_development/nci-60/default.htm.
Compounds with GIPRCNT values below 10 were considered active. Activity score was based on GIPRCNT using the following formula: […]
Score is 0 for GIPRCNT values of 100 or above, 50 for GIPRCNT values of 0, and 100 for GIPRCNT values of -100.

Compound | growth
CN(C)CCCC1(c2ccc(F)cc2)OCc2cc(-c3csc4ccccc34)ccc21 (stereo not given) | 90.2%
Clc1cccc(C2Cc3cnccc3-c3[nH]c4ccncc4c32)c1 (stereo not given) | 39%
COc1ccc(CNc2ccc3nc(NC(=O)CN4CCCCCC4)sc3c2)cc1 | 90.3%
CCN(CC)c1ccc(-c2cc(-c3cc(OC)c(OC)c(OC)c3)nc(N3CCC(O)CC3)c2C#N)cc1 | 29%
COC(=O)c1sccc1-c1cc(O)c(C(=O)Nc2ccccc2)s1 | 115%
Nc1nc(N)c2c(n1)NC(c1cccc(Nc3ccnc4cc(C(F)(F)F)ccc34)c1)CC(c1ccc3c(c1)OCO3)=N2 (stereo not given) | 87.9%
CCCn1c(=S)sc2c(NNC(C)=O)nc(C)nc21 | 78.1%
c1ccc2cc(Cn3cc(CSc4nc5ccccc5s4)nn3)ccc2c1 | 97.3%
COC(=O)c1c2c(c[n+]([O-])c1C)C(=O)C=C(NCc1ccccc1)C2=O | -99.3% (active)
C#CCOc1ccc2nc(CCl)c(Cl)c(Nc3cccc(C(F)(F)F)c3)c2c1 | 104%
CC1(C)CC(=O)C2=C(C1)C(c1ccc(Cl)cc1)n1ncc(C#N)c1N2 (stereo not given) | 103%
COc1ccc2[nH]cc(-c3nonc3-c3c[nH]c4ccc(Br)cc34)c2c1 | 51.4%
C=C1C(=O)O[C@H]2[C@H]1CC/C(CNC(=O)Cc1c[nH]c3ccccc13)=C\CC[C@@]1(C)O[C@@H]21 | 41.2%
CCOc1ncc([N+](=O)[O-])c(OCC)n1 | 111%
c1csc(-c2cn3nc(-c4c[nH]c5ccccc45)sc3n2)c1 | 20.8%
COc1ccc(C(c2cc(OC)c(OC)c(OC)c2)N2CCCCC2)cc1 (stereo not given) | 7.32% (active)
Cc1ccc2cnc(N)c(C#Cc3cc(C(=O)Nc4ccc(CN5CCN(C)CC5)c(C(F)(F)F)c4)cnc3C)c2c1 | -75.9% (active)
Cc1ccc(O)c(NC(=O)c2cccc(Nc3ccnc(C(F)(F)F)c3)c2)c1 | 96.1%
C[C@@H]1NC(=O)[C@H](Cc2ccccc2)N(Cc2cccnc2)C1=O | 63.5%
CN1C(=O)/C(=C/c2ccc(C(=O)Nc3ncc(Cc4cccc(C(F)(F)F)c4)s3)cc2)SC1=S | 35.6%

Compound | growth
C=C1C(=O)O[C@@H]2C3C(=C(C)CC[C@@H]12)CC1O[C@]13C (stereo not given in full) | 103% [6.75 µM]
NS(=O)(=O)c1ccc(C(=O)N=Nc2c(O)[nH]c3ccc(Cl)cc23)cc1 | 75.3%
c1ccc(-c2c(-c3ccccc3)[n+](Cc3ccc4ccccc4c3)cn2Cc2ccc3ccccc3c2)cc1 | -95.4% (active)
C1CCC(N2CN3c4nonc4N4CN(C5CCCCC5)CN5c6nonc6N(C2)C3C45)CC1 (stereo not given) | 92.9%
CC(C)CCC[C@@H](C)[C@H]1CC[C@H]2[C@@H]3CC=C4c5sc(Nc6cc(C(F)(F)F)cc(C(F)(F)F)c6)nc5CC[C@]4(C)[C@H]3CC[C@]12C | 123%
CCN(CC)CCOc1ccc(Nc2ncc3cc(-c4c(Cl)cccc4Cl)c(=O)n(CCOC)c3n2)cc1 | -75.9% (active)
Cc1nc2sc(C(=O)Nc3ccccn3)c(N)c2cc1C(C)O (stereo not given) | 77.1%
N#Cc1ccc(O)c(C2=NCC(c3ccc(-c4ccccc4)cc3)O2)c1 (stereo not given) | 48.6%
CCN(CC)CCOc1ccc(C(=O)/C=C\c2ccc(Cl)cc2Cl)cc1 | 70%
Cc1cc(Cl)nc(N2CCN(CCNc3ccnc4cc(Cl)ccc34)CC2)n1 | 42.4%
COc1ccc(/C=C(\C(=O)NCc2cccnc2)S(=O)(=O)c2ccccc2)cc1OC | 51%
Cn1cc(-c2nc3c(F)cc4[nH]ncc4c3c3c2CCCC3)c(C(F)(F)F)n1 | -15.1% (active)
COC1/C=C/OC2(C)Oc3c(C)c(O)c4c(O)c(c(/C=N/N(c5ccccc5)c5ccccc5)c(O)c4c3C2=O)NC(=O)C(C)=C/C=C/C(C)C(O)C(C)C(O)C(C)C(OC(C)=O)C1C (stereo not given) | 91.3%
COc1ccc(N/N=C/c2cn(-c3ccc(C(=O)O)cc3)nc2-c2cc3ccccc3oc2=O)cc1 | 125%
COc1cc(Cc2cc(-c3ccccc3)nn(Cc3ccccc3)c2=O)cc(OC)c1OC | 51.1%
CCN(CC)C(=O)CC1=C(C)/C(=C/c2[nH]c(-c3ccc[nH]3)cc2OC)N=C1C | -8.32% (active)
CN(C)c1ccc(/C=N\NC(=O)c2ccc3nc(-c4ccc(Cl)cc4)[nH]c3c2)cc1 | 72.9%
Cc1nc2ccccc2c(/C=C/c2ccc(F)cc2)c1C(=O)/C=C/c1ccccc1 | 55.5%
CSc1ccc2c3c(n(C[C@H](O)CO)c(=O)c2c1)-c1ccccc1C3=O | 52.3%
CCNC(=O)N1CCc2c(Br)c3c(c(OC)c2C1Cc1ccc(OC)cc1)OCO3 (stereo not given) | -12.4% (active)

From PubChem BioAssay (NCI)
